Our source for the Inhibition values is ChEMBL document CHEMBL1157539, “Thousands of chemical starting points for antimalarial lead identification” (Nature, 2010).

SMILES strings stand for the structures.

Holding throughout (assay type): functional
In test [1] the test system is Plasmodium falciparum. The experiment in a line: GSK_TCMDC: Inhibition of Plasmodium falciparum 3D7 in whole red blood cells, using parasite LDH activity as an index of growth. Test compounds present at 2uM.
The subject of test [2] is Plasmodium falciparum. The experiment in a line: GSK_TCMDC: Inhibition of Plasmodium falciparum Dd2 in whole red blood cells, using parasite LDH activity as an index of growth. Test compounds present at 2uM.
In a further test the test system is HepG2. The experiment in a line: GSK_TCMDC: Percent inhibition of human HepG2 cell line. Test compounds present at 10uM.

As for `O=C(NCc1cccc(F)c1)c1ccc(O)c(-c2cc(Cl)cc(Cl)c2)c1`, the Inhibition in the test with Plasmodium falciparum [1] came to 99%; with Plasmodium falciparum [2], 99%; in the test with HepG2, 0%.

As to `Cc1cc2c(NC(=O)NC3CCN(CCc4ccccc4Cl)CC3)cccc2cn1.Cl`, the results for the Inhibition with Plasmodium falciparum [1], in the test with Plasmodium falciparum [2] and in the test with HepG2 were 100%, 46% and 13%, respectively.

Turning to `COc1ccc(CNC(=O)NC2CCN(c3ccnc(Nc4ccc(OC)cc4)n3)C2)cc1` (stereo not drawn), the Inhibition in the test with Plasmodium falciparum [1] came out at 87%; in the test with Plasmodium falciparum [2] it was 80%; in the test on HepG2 it was 27%.

Consider `Cc1cccc(C)c1C1CCN(C2CCC(NC(=O)/C=C/c3ccccc3)CC2)CC1` (stereo not drawn), for which the results for the Inhibition in the test with Plasmodium falciparum [1], with Plasmodium falciparum [2] and with HepG2 were 100%, 45% and 42%, respectively.

In the case of `O=C(NCCCCN1CCC(c2ccc3c(c2OCCO)CCCC3)CC1)c1sc(-c2ccc(C(F)(F)F)cc2)nc1CO`, the Inhibition is 95% with Plasmodium falciparum [1], 20% in the test with Plasmodium falciparum [2] and 37% with HepG2.

Regarding `CN1CCN(c2ccnc3ccc(NC(=O)Nc4ccc5c(c4)CCCC5=O)cc23)CC1`, the Inhibition in the test on Plasmodium falciparum [1] was determined as 100%; in the test on Plasmodium falciparum [2], 90%; with HepG2, 8%.

For `Cc1onc(-c2ccccc2)c1-c1nc(NCCC(c2ccccc2)c2ccccc2)no1`, the Inhibition is listed as 100% in the test with Plasmodium falciparum [1], 78% in the test on Plasmodium falciparum [2] and 0% in the test on HepG2.

As to `CC1CCN(CCNC(=O)c2ccc3c(=O)n(Cc4ccc(Cl)cc4)c(=S)[nH]c3c2)CC1`, the figures for the Inhibition in the test on Plasmodium falciparum [1], with Plasmodium falciparum [2] and with HepG2 were 100%, 75% and 6%, respectively.

Regarding `Cc1n[nH]c2ccc(-c3cc(OC[C@@H](N)Cc4ccccc4)cnc3-c3ccc(OCc4cccc(F)c4)cc3)cc12.O=C(O)C(F)(F)F`, the values for the Inhibition in the test with Plasmodium falciparum [1], with Plasmodium falciparum [2] and in the test with HepG2 were 98%, 59% and 97%, respectively.

Consider `Cc1cc(Nc2ccnc(-c3ccc(Cl)cc3)n2)ccn1`, for which the Inhibition in the test on Plasmodium falciparum [1] amounted to 94%; with Plasmodium falciparum [2], 23%; with HepG2, 6%.

For `CC(C)NCc1cccc(-c2cccc(NC(=O)c3cccc(Cl)c3)c2)c1.O=C(O)C(F)(F)F`, the Inhibition in the test on Plasmodium falciparum [1] came to 98%; with Plasmodium falciparum [2], 38%; with HepG2, 36%.

As for `Cc1ccc(-n2cc(CNCCCn3ccnc3)c(-c3cccc(C)c3)n2)cc1`, the figures for the Inhibition in the test on Plasmodium falciparum [1], with Plasmodium falciparum [2] and in the test on HepG2 were 99%, 36% and 9%, respectively.

In the case of `Cc1cc(C(=O)Nc2ccc(C)c(-c3nc(N(C(=O)c4ccc(F)c(C)c4)C4CCNCC4)nc4c3ccc(=O)n4-c3c(F)cccc3F)c2)ccc1F`, the Inhibition with Plasmodium falciparum [1] came to 99%; in the test with Plasmodium falciparum [2] it was 99%; with HepG2, 4%.

As for `O=C(Cc1cccnc1)N(Cc1ccc(-c2ccc(CNCc3cccnc3)cn2)cc1)C1CCN(Cc2ccccc2)CC1.O=C(O)C(F)(F)F`, the Inhibition in the test on Plasmodium falciparum [1] was 93%; with Plasmodium falciparum [2], 6%; in the test with HepG2 it was 8%.

For the molecule `CCN(CC)/C(=N/C(=N)NCc1ccc(Cl)cc1)NCCCCCCN/C(=N\C(=N)NCc1ccc(Cl)cc1)N(CC)CC`, the Inhibition amounted to 100% with Plasmodium falciparum [1], 100% in the test on Plasmodium falciparum [2] and 18% in the test with HepG2.

Consider `COc1ccc(S(=O)(=O)N2CCC(NS(=O)(=O)c3ccc(F)cc3)CC2)cc1`, for which the Inhibition in the test with Plasmodium falciparum [1] came to 80%; in the test with Plasmodium falciparum [2], 0%; in the test with HepG2 it was 3%.

On to `CCC(C)NC(=O)Nc1ccc(-c2cccc(-c3nc4ccccc4[nH]3)c2)cc1` (stereo not drawn), for which the Inhibition in the test on Plasmodium falciparum [1] is reported as 94%; in the test on Plasmodium falciparum [2] it was 37%; in the test on HepG2 it was 41%.

Turning to `COc1ccc(C(=O)Nc2nonc2-c2ccc(OC)c(OC)c2)cc1Cl`, the Inhibition with Plasmodium falciparum [1] is 97%; in the test on Plasmodium falciparum [2], 97%; with HepG2 it was 6%.

As to `C=C[C@]1(C)C[C@@H](OC(=O)NC(=O)C2CCN(C(=O)CSc3ccccc3)CC2)[C@]2(C)[C@H](C)CC[C@]3(CCC(=O)[C@H]32)[C@@H](C)[C@@H]1O`, the figures for the Inhibition in the test on Plasmodium falciparum [1], in the test on Plasmodium falciparum [2] and with HepG2 were 93%, 74% and 0%, respectively.

With `CCOC(=O)c1ccc(NC(=O)Nc2ccc(Cn3ncc(N4CCCNCC4)c(Cl)c3=O)cc2)cc1.O=C(O)C(F)(F)F`, the Inhibition was 88% in the test on Plasmodium falciparum [1], 58% in the test on Plasmodium falciparum [2] and 2% in the test on HepG2.

Take `CCN(CC)C(=O)c1cnc(-c2ccccc2)nc1Oc1cccc(Cl)c1`: the Inhibition is listed as 92% in the test with Plasmodium falciparum [1], 40% in the test with Plasmodium falciparum [2] and 0% with HepG2.

With `Cl.NC(=O)c1cccc(Nc2nccc(Nc3ccc(Oc4ccc5ccccc5c4)cc3)n2)c1`, the Inhibition in the test on Plasmodium falciparum [1] came to 96%; in the test with Plasmodium falciparum [2] it was 31%; with HepG2, 15%.

Regarding `COc1cc([N+](=O)[O-])ccc1NC(=O)Nc1ccc(OC(F)(F)F)cc1`, the Inhibition in the test on Plasmodium falciparum [1] is 84%; with Plasmodium falciparum [2], 72%; with HepG2 it was 14%.

Regarding `CC(=O)O.Cc1cc(F)ccc1[C@H]1CNCCN1C(=O)N(C)[C@@H](C)c1cc(C(F)(F)F)cc(C(F)(F)F)c1`, the Inhibition is listed as 100% in the test on Plasmodium falciparum [1], 99% in the test on Plasmodium falciparum [2] and 20% in the test with HepG2.

For the molecule `COc1cc(F)c2ncc(Cl)c(CCN3CCC(NCc4cc5c(cn4)OCCO5)CC3)c2c1.Cl`, the Inhibition stood at 89% with Plasmodium falciparum [1], 57% with Plasmodium falciparum [2] and 2% with HepG2.

As to `CCn1ncc(Cl)c1CN(C)S(=O)(=O)c1ccc(Br)cc1`, the Inhibition amounted to 90% in the test on Plasmodium falciparum [1], 70% in the test with Plasmodium falciparum [2] and 9% in the test on HepG2.

As to `Cc1ccccc1Nc1cc(Nc2ccccc2C)c2ccccc2n1`, the values for the Inhibition with Plasmodium falciparum [1], in the test with Plasmodium falciparum [2] and in the test on HepG2 were 96%, 93% and 28%, respectively.

Take `CCc1nnc2sc(-c3cccc(NC(=O)c4ccc(OC)c(Cl)c4)c3)nn12`: the Inhibition in the test with Plasmodium falciparum [1] is listed as 92%; in the test with Plasmodium falciparum [2], 55%; with HepG2, 3%.

As to `O=C(/C=C/c1ccc(Cl)c(Cl)c1)NCCCCCN1CCC(NC(=O)Nc2ccc(Oc3ccccc3)cc2)C1` (stereo not drawn), the Inhibition in the test on Plasmodium falciparum [1] was 99%; in the test on Plasmodium falciparum [2], 6%; in the test with HepG2, 35%.

Take `CC(=O)N/N=C/[C@H](CCc1ccccc1)NC(=O)[C@H](CC(C)C)NC(=O)c1ccc(OCCN2CCOCC2)cc1`: the Inhibition stood at 96% in the test with Plasmodium falciparum [1], 87% in the test on Plasmodium falciparum [2] and 4% in the test with HepG2.

As to `CSc1nc2cc3c(cc2n1C(=O)c1ccc(C)cc1)OCCO3`, the values for the Inhibition in the test on Plasmodium falciparum [1], in the test on Plasmodium falciparum [2] and in the test with HepG2 were 99%, 0% and 0%, respectively.

The term Inhibition denotes the drop in the measured response relative to a control, in per cent.
